# Measured values from PubChem BioAssay.
# Inconclusive results are not listed. For some of these results: Measured potencies and affinities stand elsewhere. Calls of active or inactive are those of the source.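 The calls were made as follows, unless noted: active = fitted half-maximal concentration within 10 nM to 100 µM, steepness 0.5 to 2, significant signal drop, low assay interference; inactive = the rest.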
# What was measured:
# [1] = target: Cell division control protein 42 homolog (Homo sapiens) (UniProt P60953); test: inhibition of fluorescent GTP binding to constitutively active Cdc42 – biochemical, multiplex bead flow cytometry, Bodipy-FL-GTP, dose response (AID 1333;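 active = fitted half-maximal concentration within the tested dose range, moderate curve steepness, a statistically real signal drop, and little compound fluorescence or tag-binding interference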)
# Cell division control protein 42 homolog (Homo sapiens), sequence (P60953 whole entry, looked up): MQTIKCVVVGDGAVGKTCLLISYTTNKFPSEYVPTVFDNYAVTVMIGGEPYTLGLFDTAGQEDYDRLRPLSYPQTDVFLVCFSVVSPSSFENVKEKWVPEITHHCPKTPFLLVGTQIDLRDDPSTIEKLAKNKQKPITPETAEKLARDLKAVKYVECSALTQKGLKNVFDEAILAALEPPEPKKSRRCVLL
# [2] = target: Cell division control protein 42 homolog (Homo sapiens) (UniProt P60953); test: inhibition of fluorescent GTP binding to wildtype Cdc42 – biochemical, multiplex bead flow cytometry, Bodipy-FL-GTP, dose response (AID 1334;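 active = fitted half-maximal concentration within the tested range, moderate curve steepness, significant signal drop, and little compound fluorescence or bead-linkage interference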); conditions: bead-based flow cytometry, Bodipy-FL-GTP binding to GST-Cdc42; at 100 µM (top of the series) unless noted
# [3] = target: GTPase HRas (Homo sapiens) (UniProt P01112); test: Ras wt fluorescent GTP loading blockade – biochemical, wildtype, multiplex bead flow cytometry, dose response (AID 1335); conditions: bead-based flow cytometry, Bodipy-GTP binding to GST-Ras; at 100 µM (top of the series) unless noted
# GTPase HRas (Homo sapiens), sequence (P01112 whole entry, looked up): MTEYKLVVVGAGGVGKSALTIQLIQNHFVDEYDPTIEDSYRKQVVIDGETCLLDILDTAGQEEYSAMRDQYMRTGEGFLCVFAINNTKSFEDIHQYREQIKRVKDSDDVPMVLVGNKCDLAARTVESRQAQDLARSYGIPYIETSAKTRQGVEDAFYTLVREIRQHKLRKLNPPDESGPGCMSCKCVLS
# [4] = tested on: Ras-related protein Rab-7a (dog), GTP binding; test: blockers of fluorescent GTP binding to Rab7 – biochemical, wildtype, multiplex bead flow cytometry, dose response (AID 1336; call rule not given here)
# [5] = target: GTPase HRas (Homo sapiens) (UniProt P01112); test: blockade of GTP loading onto mutant Ras – biochemical, activated mutant, multiplex bead flow cytometry, dose response (AID 1341;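 active = dose-response curve with midpoint inside the tested range, moderate steepness, significant amplitude and little compound fluorescence or bead-attachment interference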;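 also: GST-tagged constitutively activated Ras mutant immobilized on beads and multiplexed with other GTPases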)
# [6] = target: Ras-related C3 botulinum toxin substrate 1 (Homo sapiens) (UniProt P63000); test: inhibition of wildtype Rac1 nucleotide loading – biochemical, multiplex bead flow cytometry, dose response (AID 1340;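 active = dose curve with midpoint inside tested range, moderate steepness, plateau gap beyond fit error, low compound glow and bead-link interference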); conditions: GST-Rac1 beads, Bodipy-FL-GTP binding; at 100 µM (top of the series) unless noted
# [7] = rapamycin-like changes in RPL19A-GFP expression – cell-based, S. cerevisiae, multiplex flow cytometry, primary screen (AID 1862; in the data active = percent of DMSO control GFP below about 86%;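 also: lower values mimic rapamycin by blocking the RPL19A rise seen in DMSO cells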); conditions: S. cerevisiae RPL19A-GFP strain, flow cytometry fluorescence, 3 h; at 10 µM; stronger effect = lower value
# [8] = TOR pathway GLN3 branch reporter MEP2-GFP changes – S. cerevisiae, multiplex flow cytometry, primary screen (AID 1867;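 active = GFP response, as percent of the DMSO control, above the screen-wide mean plus 3 SD, about 139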;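 also: median GFP channel fluorescence of barcode-gated MEP2-GFP cells measured by flow cytometry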); conditions: S. cerevisiae MEP2-GFP strain, 3 h, at 10 µM, stronger effect = higher value, 100% means same as DMSO wells
# [9] = TOR pathway RTG branch CIT2 reporter changes – S. cerevisiae, GFP fusion, multiplex flow cytometry, primary screen (AID 1870;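 active = percent response above a set limit, the screen-wide mean plus 3 SD, cut at about 130% in these data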;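 also: barcoded CIT2-GFP strain pooled with four other GFP strains with rapamycin as positive control; median GFP fluorescence per well over plate mean of DMSO wells so 100% = DMSO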); conditions: S. cerevisiae CIT2-GFP expression, 3 h, at 10 µM, stronger effect = higher value
# [10] = TOR pathway LAP4-GFP level changes – S. cerevisiae, multiplex flow cytometry, primary screen (AID 1873;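 active = GFP signal, as percent of the solvent control, above the screen mean plus 3 SD, about 149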); conditions: S. cerevisiae LAP4-GFP expression, 3 h, at 10 µM, stronger effect = higher value
# [11] = yeast AGP1-GFP level changes, GLN3 branch – cell-based, multiplex flow cytometry, S. cerevisiae, primary screen (AID 1887;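 active = GFP signal above the screen-wide mean plus 3 SD, that is over about 124.5% of the solvent control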;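 also: AGP1-GFP fusion strain of S. cerevisiae within a five-strain barcoded multiplex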); conditions: 3 h, at 10 µM, stronger effect = higher value
# [12] = reduced mouse 2C T cell binding to pMHC/ICAM-1 vesicles – MLPCN validation set, flow cytometry, LFA-1/ICAM-1 modulator project, pilot screen (AID 2523;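 active = response below a set limit, under 55% cells CD8-positive and vesicle-bound, and CD8 cells' 90th-percentile brightness under 279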;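 as to vesicle binding response: mean PE anti-B7-1 fluorescence of CD8+ cells relative to row control; 100% = QL9-loaded vesicles with DMSO vehicle in the same plate row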); conditions: 2C mouse CD8+ T cells, at 7 µM, stronger effect = lower value; double positive events: measured here: CD8+/vesicle+ event percentage
# [13] = target: Integrin beta-1 (Homo sapiens) + Integrin alpha-4 (Homo sapiens) (UniProt P13612+P05556); test: alpha4beta1 integrin LIBS antibody binding reduction – U937 cells, HUTS-21 mAb, flow cytometry, validation set, VLA-4 allosteric modulator project, pilot screen (AID 2674;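 active = inhibition above 50%, about 3 SD of the validation set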;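 also: antibody binding induced by the VLA-4 ligand LDV present at three times its Kd; 0% = LDV ligand with antibody and no compound and 100% = antibody without LDV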); conditions: HUTS-21 LIBS mAb binding, at 6.7 µM, stronger effect = higher value, binding induced by LDV ligand
# [14] = calorie-restriction mimetic ROS inhibitors, yeast – validation compound set, pilot screen (AID 2706;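 active = superoxide response below 65% of plate, a cut near 3 SD across the whole screen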;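 also: yeast exposed to compound for one week at 30 degrees C before staining; 100% = mean of all compound wells on the same plate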); conditions: S. cerevisiae aging, superoxide DHE fluorescence; at 10 µM; stronger effect = lower value
# [15] = target: Beta-adrenergic receptor kinase 1 (Homo sapiens) (UniProt P25098); test: GRK2 binders displacing RNA aptamer, biochemical, validation, human GRK2, bead flow cytometry (AID 488806;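 active = aptamer binding inhibition above 30%, about 3 SD of noise from non-fluorescent compounds; inactive = inhibition at or below 30%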); conditions: bead-bound GRK2, FAM-aptamer displacement, at 10 µM, stronger effect = higher value
# Beta-adrenergic receptor kinase 1 (Homo sapiens), sequence (P25098 whole entry, looked up): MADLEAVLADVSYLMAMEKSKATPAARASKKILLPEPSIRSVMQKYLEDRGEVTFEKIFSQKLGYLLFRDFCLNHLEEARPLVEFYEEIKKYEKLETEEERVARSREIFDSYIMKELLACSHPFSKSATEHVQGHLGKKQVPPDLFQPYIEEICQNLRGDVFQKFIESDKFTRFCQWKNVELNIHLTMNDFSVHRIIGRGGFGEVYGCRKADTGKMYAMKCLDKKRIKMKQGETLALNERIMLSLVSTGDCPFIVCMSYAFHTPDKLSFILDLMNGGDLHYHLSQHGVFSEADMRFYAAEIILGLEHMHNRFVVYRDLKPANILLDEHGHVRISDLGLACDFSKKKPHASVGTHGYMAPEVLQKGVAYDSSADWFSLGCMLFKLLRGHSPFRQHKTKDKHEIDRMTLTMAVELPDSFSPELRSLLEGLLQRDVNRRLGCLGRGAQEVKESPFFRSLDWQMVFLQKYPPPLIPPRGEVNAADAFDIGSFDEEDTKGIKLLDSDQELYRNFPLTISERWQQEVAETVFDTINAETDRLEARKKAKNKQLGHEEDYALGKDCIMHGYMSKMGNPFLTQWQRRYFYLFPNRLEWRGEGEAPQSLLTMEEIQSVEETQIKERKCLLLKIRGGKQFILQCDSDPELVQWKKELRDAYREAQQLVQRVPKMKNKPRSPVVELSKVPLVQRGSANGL
# [16] = target: Beta-2 adrenergic receptor (Homo sapiens) (UniProt P07550); test: agonist-induced loss of surface beta2AR – cell-based, FAP fluorogen, flow cytometry, validation set, pilot screen (AID 504459;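 active = percent response above 42, roughly 3 SD of non-fluorescent test compounds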;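 also: agonist-driven loss of surface beta2AR via internalization measured by FAP dye flow cytometry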); conditions: Am2.2-beta2AR cells, at 10 µM, stronger effect = higher value
# Beta-2 adrenergic receptor (Homo sapiens), sequence (P07550 whole entry, looked up): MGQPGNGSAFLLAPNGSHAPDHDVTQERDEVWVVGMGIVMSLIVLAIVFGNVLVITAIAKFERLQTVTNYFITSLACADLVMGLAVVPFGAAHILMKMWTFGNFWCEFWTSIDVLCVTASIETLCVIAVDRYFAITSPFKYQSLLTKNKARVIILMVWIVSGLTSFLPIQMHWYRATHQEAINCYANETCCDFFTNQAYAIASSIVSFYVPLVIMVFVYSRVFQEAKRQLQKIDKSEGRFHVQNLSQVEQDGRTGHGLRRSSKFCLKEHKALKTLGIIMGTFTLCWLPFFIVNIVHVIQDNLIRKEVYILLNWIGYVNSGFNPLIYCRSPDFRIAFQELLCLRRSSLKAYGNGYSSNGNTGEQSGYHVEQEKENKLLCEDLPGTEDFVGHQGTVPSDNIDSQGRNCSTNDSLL
# [17] = target: AP-2 complex subunit beta (Homo sapiens) (UniProt P63010); test: beta-arrestin/AP2 interaction blockers – biochemical, validation set, GST-AP2 beads, flow cytometry, pilot screen (AID 504541;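 active = inhibition above 54%, about 3 SD of non-fluorescent compounds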;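 also: AP2 carries R879A mutation and is captured from E. coli lysate; bead-bound FITC arrestin peptide fluorescence measuring arrestin peptide binding to AP2; 0% = DMSO wells and 100% = excess unlabeled arrestin peptide control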); conditions: FITC arrestin peptide, at 10 µM, stronger effect = higher value, AP2 beta2 appendage fragment, R879A mutant
# AP-2 complex subunit beta (Homo sapiens), sequence (P63010 whole entry, looked up, the tested form may be a part, one chain of several): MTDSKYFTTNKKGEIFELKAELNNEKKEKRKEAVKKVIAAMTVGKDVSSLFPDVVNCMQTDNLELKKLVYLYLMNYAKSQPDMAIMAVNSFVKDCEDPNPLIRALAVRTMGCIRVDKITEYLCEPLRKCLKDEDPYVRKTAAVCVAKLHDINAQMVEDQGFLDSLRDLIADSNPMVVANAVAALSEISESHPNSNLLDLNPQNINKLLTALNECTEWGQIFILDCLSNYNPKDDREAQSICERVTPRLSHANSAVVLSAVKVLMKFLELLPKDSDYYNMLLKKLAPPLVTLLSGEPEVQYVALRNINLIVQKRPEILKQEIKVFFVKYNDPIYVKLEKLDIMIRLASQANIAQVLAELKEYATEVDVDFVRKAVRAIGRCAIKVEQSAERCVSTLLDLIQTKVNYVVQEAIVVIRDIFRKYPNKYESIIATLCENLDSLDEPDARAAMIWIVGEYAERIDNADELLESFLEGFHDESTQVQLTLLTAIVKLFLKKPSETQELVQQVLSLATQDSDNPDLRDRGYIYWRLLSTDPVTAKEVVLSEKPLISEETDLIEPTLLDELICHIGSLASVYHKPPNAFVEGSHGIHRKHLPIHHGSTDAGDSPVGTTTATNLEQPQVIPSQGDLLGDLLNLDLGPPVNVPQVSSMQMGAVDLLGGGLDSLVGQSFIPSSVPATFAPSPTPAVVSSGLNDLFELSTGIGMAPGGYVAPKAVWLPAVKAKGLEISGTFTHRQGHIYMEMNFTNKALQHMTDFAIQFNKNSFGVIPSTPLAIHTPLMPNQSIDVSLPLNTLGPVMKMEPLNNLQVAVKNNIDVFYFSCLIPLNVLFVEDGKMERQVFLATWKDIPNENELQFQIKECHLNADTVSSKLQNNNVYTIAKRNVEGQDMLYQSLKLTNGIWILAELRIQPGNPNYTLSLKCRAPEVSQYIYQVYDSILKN
# [18] = cytosolic pH regulators acting via V-ATPase – S. cerevisiae, pHLuorin, HTS validation (AID 504600; in the data active = response above about 15%;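 also: plate controls were DMSO for no effect and reference compound for full effect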); conditions: V-ATPase proton transport, at 10 µM, stronger effect = higher value
# [19] = tested on: anti-desmoglein-3 scFv antibody binding to human DSG3; test: blockers of pathogenic pemphigus antibody–desmoglein-3 binding – biochemical, validation compound set, bead-based, flow cytometry, pilot screen (AID 588368;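 active = binding below the plate cutoff, the plate median minus 3 SD, with a reading above zero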;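 also: signal is the median channel fluorescence of bead-bound GFP antibody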); conditions: Protein G beads, DSG3-Fc, scFv-GFP binding, at 10 µM, stronger effect = lower value
# [20] = Nile Red efflux blockade in pump-expressing yeast – validation compound set, multiplex, phenotypic, pilot screen (AID 588506;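 active = efflux inhibition above 0.42, the validation set average plus 4 SD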;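 also: Nile Red retained in cells so higher fluorescence means more efflux inhibition; 0 = negative control wells and 1 = enniatin B 25 µM full block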); conditions: S. cerevisiae pump-expressing triplex, Nile Red efflux flow cytometry; at 10 µM; stronger effect = higher value; the pumps come from Candida albicans
# [21] = target: ATP-binding cassette sub-family B member 6 (Homo sapiens) (UniProt Q9NP58); test: blockers of ABCB6-driven porphyrin uptake – K562-ABCB6 cells, flow cytometry, validation set, pilot screen (AID 588550;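 active = inhibition above the screen-wide mean plus 3 SD, about 51%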;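 also: 0% = DMSO wells and 100% = benzethonium chloride 70 µM positive control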); conditions: K562-ABCB6 porphyrin accumulation, 1 h, at 10 µM, stronger effect = higher value
# ATP-binding cassette sub-family B member 6 (Homo sapiens), sequence (Q9NP58 whole entry, looked up): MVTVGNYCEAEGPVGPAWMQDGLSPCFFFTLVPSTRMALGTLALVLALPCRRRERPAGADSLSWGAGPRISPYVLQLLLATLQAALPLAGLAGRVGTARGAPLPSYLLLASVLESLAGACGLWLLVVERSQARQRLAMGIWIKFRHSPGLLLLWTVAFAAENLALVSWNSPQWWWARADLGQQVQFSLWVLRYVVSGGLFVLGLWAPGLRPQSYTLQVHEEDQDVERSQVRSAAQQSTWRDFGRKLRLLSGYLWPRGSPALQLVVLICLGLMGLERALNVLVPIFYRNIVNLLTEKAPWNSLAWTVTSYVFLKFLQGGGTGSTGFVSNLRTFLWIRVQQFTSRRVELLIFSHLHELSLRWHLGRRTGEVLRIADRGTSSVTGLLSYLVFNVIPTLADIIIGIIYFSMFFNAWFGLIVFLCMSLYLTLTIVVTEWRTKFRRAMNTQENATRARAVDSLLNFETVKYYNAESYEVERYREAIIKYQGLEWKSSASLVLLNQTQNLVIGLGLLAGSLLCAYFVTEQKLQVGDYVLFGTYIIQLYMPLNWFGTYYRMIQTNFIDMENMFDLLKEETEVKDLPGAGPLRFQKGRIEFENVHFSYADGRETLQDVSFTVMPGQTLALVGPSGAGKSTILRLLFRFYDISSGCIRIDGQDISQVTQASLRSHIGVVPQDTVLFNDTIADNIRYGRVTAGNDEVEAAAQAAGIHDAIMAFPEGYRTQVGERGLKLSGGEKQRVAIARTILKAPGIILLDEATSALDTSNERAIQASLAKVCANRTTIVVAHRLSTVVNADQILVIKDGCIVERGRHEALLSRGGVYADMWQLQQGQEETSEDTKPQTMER
# [22] = AML differentiation inducers, ER-HoxA9 marrow cells – cell-based, GFP/MAC1 double positive, flow cytometry, validation set, primary screen (AID 588685;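 active = differentiation response of at least 50%, scaled between solvent and reference control, from cells with both markers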;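 also: compound exposure lasts four days before antibody staining and flow analysis; 0% = DMSO wells and 100% = 5 µM fulvestrant positive control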); conditions: stronger effect = higher value, normalized: vehicle 0, fulvestrant 100
# [23] = hit retest on RPL19A-GFP reporter strain – cell-based, S. cerevisiae, flow cytometry, cherry picks, mother/daughter gates, confirmation (AID 2270;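 active = GFP response below 50% of the DMSO control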); conditions: 3 h, at 10 µM, stronger effect = lower value, 100 = same GFP as DMSO wells
# [24] = yeast TOR pathway reporter LAP4-GFP change – cell-based, cherry picks, flow cytometry, mother/daughter gates, confirmation (AID 2271;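 active = GFP response above 150% of the DMSO control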;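 also: ratio of sample to DMSO plate mean so 100% equals DMSO level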); conditions: S. cerevisiae LAP4-GFP strain, 3 h, at 10 µM, stronger effect = higher value, 100 means same as DMSO control
# [25] = TOR pathway reporter MEP2-GFP, retest of hits – S. cerevisiae, flow cytometry GFP, cherry picks, confirmation (AID 2272;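 active = GFP response above 150% of the DMSO control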;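 also: ratio of well signal to plate DMSO mean so 100% equals DMSO level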); conditions: S. cerevisiae MEP2-GFP strain, 3 h, at 10 µM, stronger effect = higher value
# [26] = yeast AGP1-GFP fluorescence change, single-dose – cell-based, flow cytometry, S. cerevisiae, cherry picks, confirmation (AID 2273;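 active = GFP response above 150% of the DMSO level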;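 also: median GFP channel fluorescence over the whole cell population gate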); conditions: S. cerevisiae AGP1-GFP strain, 3 h, at 10 µM
# [27] = TOR pathway CIT2 reporter hit retest – S. cerevisiae, GFP fusion, cherry picks, mother/daughter gates, confirmation (AID 2274;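 active = GFP response above 150% of the DMSO level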); conditions: S. cerevisiae CIT2-GFP strain, flow cytometry, 3 h, at 10 µM, stronger effect = higher value
# [28] = measured here: daughter cell gate
# [29] = measured here: mother cell gate
# [30] = measured here: daughter cell gate response
# [31] = measured here: mother cell gate response
compound,measurement,setting,value
NC(=S)N=Nc1c(O)[nH]c2ccc(F)cc12,outcome,[1],inactive
same,"fluorescence, percent of control (lower = inhibition)",[2],30.2%
same,"GTP binding, percent of control",[3],64.9%
same,outcome,[4],inactive
same,outcome,[5],inactive
COc1cc(NS(=O)(=O)c2ccc(NC(=O)/C=C/c3cccc([N+](=O)[O-])c3)cc2)ncn1,outcome,[1],inactive
same,"fluorescence, percent of control (lower = inhibition)",[2],29.8%
same,"GTP binding, percent of control",[3],77.7%
same,outcome,[4],inactive
same,"GTP binding signal, raw median fluorescence (lower = inhibition) (MCF (arbitrary fluorescence units))",[6],191
same,outcome,[5],inactive
Cc1cc(C)n2ncc(C(=O)O)c2n1,outcome,[1],inactive
same,"fluorescence, percent of control (lower = inhibition)",[2],35.6%
same,"GTP binding, percent of control",[3],84%
same,outcome,[4],inactive
same,"GTP binding signal, raw median fluorescence (lower = inhibition) (MCF (arbitrary fluorescence units))",[6],266
same,outcome,[5],inactive
O=C(Nc1ccc(S(=O)(=O)N2CCCc3ccccc32)cc1)C1CCCO1 (stereo not given),outcome,[1],inactive
same,"fluorescence, percent of control (lower = inhibition)",[2],33.2%
same,"GTP binding, percent of control",[3],79.9%
same,outcome,[4],inactive
same,"GTP binding signal, raw median fluorescence (lower = inhibition) (MCF (arbitrary fluorescence units))",[6],286
same,outcome,[5],inactive
COC(=O)C1=NN(C(=O)c2cccc(Br)c2)C(O)(c2ccc(Cl)cc2)C1 (stereo not given),outcome,[1],inactive
same,"fluorescence, percent of control (lower = inhibition)",[2],31.2%
same,"GTP binding, percent of control",[3],79.1%
same,outcome,[4],inactive
same,"GTP binding signal, raw median fluorescence (lower = inhibition) (MCF (arbitrary fluorescence units))",[6],240
same,outcome,[5],inactive
same,percent of DMSO control GFP,[7],100% (inactive)
same,GFP response vs DMSO,[8],95.1% (inactive)
same,percent response of DMSO control,[9],97.8% (inactive)
same,GFP response vs DMSO,[10],114% (inactive)
same,"GFP response, % of DMSO",[11],89.9% (inactive)
same,double positive events,[12],63.4%
same,vesicle binding response,[12],223% (inactive)
same,inhibition,[13],-83.5% (inactive)
same,superoxide response (% of plate),[14],93.4% (inactive)
same,aptamer binding inhibition,[15],3% (inactive)
same,response,[16],-15.6% (inactive)
same,inhibition,[17],-11.3% (inactive)
same,response,[18],-0.27% (inactive)
same,binding (% of control),[19],109% (inactive)
same,efflux inhibition (fraction of control),[20],-0.1 (inactive)
same,inhibition,[21],-2% (inactive)
same,differentiation response,[22],11% (inactive)
COCCN1C(=O)/C(=C/c2ccc(N3CCCC3)cc2C)SC1=S,outcome,[1],inactive
same,"fluorescence, percent of control (lower = inhibition)",[2],77.8%
same,"GTP binding, percent of control",[3],104%
same,outcome,[4],inactive
same,"GTP binding signal, raw median fluorescence (lower = inhibition) (MCF (arbitrary fluorescence units))",[6],224
same,outcome,[5],inactive
same,GFP response vs DMSO,[23],99.6% (inactive)
same,GFP response vs DMSO,[23]; [28],99.1%
same,GFP response vs DMSO,[23]; [29],100%
same,GFP response relative to DMSO,[24],117% (inactive)
same,GFP response relative to DMSO,[24]; [30],117%
same,GFP response relative to DMSO,[24]; [31],116%
same,GFP response vs DMSO,[25],143% (inactive)
same,"GFP response, % of DMSO",[26],101% (inactive)
same,"GFP response, % of DMSO",[27],112% (inactive)
same,"GFP response, % of DMSO",[27]; [28],112%
same,"GFP response, % of DMSO",[27]; [29],112%
N=c1c(C(=O)NCc2ccco2)cc2c(=O)n3ccccc3nc2n1CCc1ccccc1,outcome,[1],inactive
same,"fluorescence, percent of control (lower = inhibition)",[2],28.7%
same,"GTP binding, percent of control",[3],40.3%
same,outcome,[4],inactive
same,"GTP binding signal, raw median fluorescence (lower = inhibition) (MCF (arbitrary fluorescence units))",[6],96.5
same,outcome,[5],inactive
same,GFP response vs DMSO,[23],96.8% (inactive)
same,GFP response vs DMSO,[23]; [28],96.4%
same,GFP response vs DMSO,[23]; [29],95.8%
same,GFP response relative to DMSO,[24],99.2% (inactive)
same,GFP response relative to DMSO,[24]; [30],99.2%
same,GFP response relative to DMSO,[24]; [31],90.8%
same,GFP response vs DMSO,[25],100% (inactive)
same,"GFP response, % of DMSO",[26],97% (inactive)
same,"GFP response, % of DMSO",[27],96.9% (inactive)
same,"GFP response, % of DMSO",[27]; [28],95.4%
same,"GFP response, % of DMSO",[27]; [29],91.4%
O=C(O)c1ccc(COc2ccccc2Cl)o1,outcome,[1],inactive
same,"fluorescence, percent of control (lower = inhibition)",[2],73.5%
same,"GTP binding, percent of control",[3],96.7%
same,outcome,[4],inactive
same,outcome,[5],inactive
